# In PubChem BioAssay AID504411 (The Scripps Research Institute Molecular Screening Center, 2011):
# The campaign covered roughly 340,000 compounds. About 200 (0.059%) were called active. The full list was thinned out, with actives kept by preference. Values without a mark were called inactive. Rule as the data show it: active = inhibition above about 34%; inactive = the rest.
# Target: Diacylglycerol lipase-beta (Homo sapiens) (UniProt Q8NCG7)
# Assay: inhibition of human DAGLB hydrolase activity – biochemical, fluorescence, HTS, primary screen (AID 504411);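 also: 0% = enzyme with vehicle and 100% = wells lacking enzyme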
# Conditions: HEK293T DAGLB membrane lysate, EnzChek fluorogenic substrate; at 5.17 µM; hits give high values
# Diacylglycerol lipase-beta (Homo sapiens), sequence (Q8NCG7 whole entry, looked up): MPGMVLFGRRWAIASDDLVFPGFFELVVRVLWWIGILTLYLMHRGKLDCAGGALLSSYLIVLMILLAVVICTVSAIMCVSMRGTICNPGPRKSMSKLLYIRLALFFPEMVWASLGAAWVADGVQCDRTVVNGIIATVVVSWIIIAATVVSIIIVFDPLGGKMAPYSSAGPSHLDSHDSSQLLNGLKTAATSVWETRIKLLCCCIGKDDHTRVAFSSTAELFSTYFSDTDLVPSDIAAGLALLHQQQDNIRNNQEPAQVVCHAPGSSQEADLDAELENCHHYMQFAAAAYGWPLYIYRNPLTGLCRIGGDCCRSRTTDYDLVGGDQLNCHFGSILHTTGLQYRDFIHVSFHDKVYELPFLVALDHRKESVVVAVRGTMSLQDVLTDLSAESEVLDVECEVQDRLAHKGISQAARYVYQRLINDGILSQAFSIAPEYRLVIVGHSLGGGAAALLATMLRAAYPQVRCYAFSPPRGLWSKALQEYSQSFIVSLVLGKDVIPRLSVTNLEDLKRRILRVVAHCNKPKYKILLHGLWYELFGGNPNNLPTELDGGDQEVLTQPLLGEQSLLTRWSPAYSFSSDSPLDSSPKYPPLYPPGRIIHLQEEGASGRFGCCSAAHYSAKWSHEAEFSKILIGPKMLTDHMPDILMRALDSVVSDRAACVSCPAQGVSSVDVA
row,SMILES,inhibition
1,Cc1ccc(-c2cc(C(F)(F)F)n3ncc(C(=O)N4CCCCC4c4cccnc4)c3n2)cc1 (configuration not stated),0.87%
2,O=C(COC(=O)c1ccc(O)cc1O)NC(=O)c1ccccc1,1.38%
3,CCN1CCN(CC(=O)c2cc(OC)c(OC)c(OC)c2)CC1,-1.97%
4,Cc1ccc(N2CC(C(=O)N3CCC4(CC3)CC(=O)c3ccccc3O4)CC2=O)cc1C (configuration not stated),-0.05%
5,COc1ccccc1C1CCN(C(=S)Nc2ccc(Br)cc2)CC1,23.2%
6,COc1ccc(CNC(=O)c2ccc3oc(C(C)C)nc3c2)cc1,-2.02%
7,O=[N+]([O-])c1cc(S(=O)(=O)CCCN2CCOCC2)ccc1F,-0.41%
8,COc1ccc(C(=O)Cn2nnc(-c3ccc(N4CCOCC4)cc3)n2)cc1OC,0.4%
9,O=C(NCc1ccc2c(c1)OCO2)C(=O)NCC1OCCN1S(=O)(=O)c1ccc(F)cc1 (configuration not stated),1.47%
10,CC(=O)Nc1ccc(C(=O)Nc2cccc(S(=O)(=O)NC3=NCCC3)c2)cc1,-2.22%
11,COc1ccc(OC)c(NC(=O)CN(C)CCOc2ccc(Br)cc2)c1,-4.02%
12,CN1CCC(N(C)C(=O)c2ccc(Cl)c(S(=O)(=O)Nc3ccc(Cl)cc3)c2)CC1,-0.08%
13,O=C(CCNC(=O)c1ccc([N+](=O)[O-])cc1)NC1CCCCC1,0.66%
14,CCOCCn1[nH]c2ccccc2c1=O,-1.38%
15,CC(NC(=O)c1ccc(S(=O)(=O)Nc2ccccc2)cc1)c1ccc(S(N)(=O)=O)cc1 (configuration not stated),1.2%
16,COCCNC(=O)CCCN1C(=O)c2ccccc2Sc2ncccc21,0.34%
17,O=S1(=O)CCO[C@H]2Cc3ccccc3[C@H]2N1Cc1ccccc1,-1.47%
18,CCC(=O)Nc1ccc(S(=O)(=O)NCC2CCCO2)cc1 (configuration not stated),0.13%
19,O=c1[nH]c2c(c(=O)n1-c1ccccc1)CCO2,0.85%

row,SMILES,inhibition
1,Cc1ccccc1OCCC(=O)Nc1c(C)n(C)n(-c2ccccc2)c1=O,-2.86%
2,O=C(CN1CCC(NC(=O)C2CC2)CC1)Nc1ccccc1[N+](=O)[O-],1.28%
3,NC(N)=NCCCc1cn(CC(=O)N2CCNCC2)nn1,-3.67%
4,O=C(Cn1ncc2c3ccccc3n(Cc3ccccc3)c2c1=O)NCCCN1CCOCC1,-2.32%
5,COc1cc(/C=C/C(=O)N2CCc3ccccc3C2)cc(OC)c1OC,-1.38%
6,COc1ccc(S(=O)(=O)N/N=C\c2ccc(OC)c(COc3ccc(C)cc3[N+](=O)[O-])c2)cc1,-2.91%
7,Cc1cccc2[nH]c(CN(C)C(=O)C3CCC(=O)N(CCc4ccccc4)C3)nc12 (configuration not stated),1.57%
8,COc1ccc(C(=O)OCC(=O)Nc2cc(C)on2)cc1F,1.42%
9,Cc1ccc(OCCCCN2CCCCC2)c(Br)c1,1.62%
10,Cc1ccc(Cc2c(-c3ccccc3)nc3ccc(Cl)cn23)cc1,-5.98%
11,CCn1c(SCC(=O)N2CCCC2=O)nc2ccccc21,-0.5%
12,COCCCN1C(=O)C(CC(=O)NCc2cccs2)CC(C(=O)N2CCOCC2)=C1C (configuration not stated),-1.14%
13,Cc1cc(NC(=O)Nc2c[nH]c(=O)[nH]c2=O)ccc1Br,-0.76%
14,CC(=O)Nc1ccc(/C(C)=N/NC(=O)CN(c2ccccc2Br)S(C)(=O)=O)cc1,1.17%
15,Cc1ccnc(NC(=O)CCC(=O)N(CC(=O)NCCc2ccccc2)Cc2cccs2)c1,-0.29%
16,CCOc1ncccc1C(=O)NNC(=O)c1cccc(S(=O)(=O)Nc2ccccc2OC)c1,1.16%
17,O=C(Nc1cccc(Cl)c1)C1CCCN(c2cnccn2)C1 (configuration not stated),-0.35%
18,CCCCCCn1c(=O)n2n(c1=O)C[C@]1(OC(=O)NCc3ccc(OC)c(OC)c3)CN(S(=O)(=O)c3ccc(C)cc3)C[C@]1(O)C2,1.56%
